Source: PubChem
BAZ2B block: blocks human BAZ2B; Q9UIF8; AlphaScreen BAZ2B-H3K14Ac peptide displacement; Potency, µM (doses to about 114 µM), for inactives: at the highest dose activity change, negative = inhibition, usual class: inhibitors; 360,000 tested, 4.4% active; AID 504333; also: % is scaled to controls: 0 for no effect and ±100 for the full control effect; nearly all actives have a fitted effect of over 60% in size
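Compounds, titrated to a top concentration of 110 uM, were incubated 30 min at room temperature with preformed BAZ2B/acetyl-K14 H3 peptide complex (50 nM each). Proximity signal was measured by AlphaScreen after 20 min with beads.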
G9a inh: blocks human histone lysine methyltransferase G9a. Q96KQ7. G9a H3K9 monomethylation, AlphaScreen, 2 h. Potency, µM (doses to about 102 µM), for the others: at the highest dose activity, negative = inhibition, actives largely listed as inhibitors. 350,000 tested, 8.8% active. AID 504332; also: % is scaled to controls: 0 for no effect and ±100 for the full control effect; nearly all actives have a fitted effect of over 75% in size
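Chemiluminescent proximity detection of H3K9 monomethylation, read after 10 min bead incubation in the dark. Reaction: 20 nM G9a, 500 nM biotin-H3K9 peptide, 20 uM SAM cofactor, 2 h, room temperature, following 15 min enzyme-compound preincubation.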
JMJD2A Tudor inh: JMJD2A Tudor domain (human) inhibition; O75164; AlphaScreen JMJD2A-Tudor / H3K4me3 peptide binding; Potency, µM (highest dose often 114 µM), for the others: at the highest dose activity change, negative = inhibition, most hits filed as inhibitors; 390,000 tested, 4.4% active; AID 504339; also: % is scaled to controls: 0 for no effect and ±100 for the full control effect; nearly all actives have a fitted effect of over 50% in size
Target sequence (O75164 whole entry, looked up, the tested form may be a part): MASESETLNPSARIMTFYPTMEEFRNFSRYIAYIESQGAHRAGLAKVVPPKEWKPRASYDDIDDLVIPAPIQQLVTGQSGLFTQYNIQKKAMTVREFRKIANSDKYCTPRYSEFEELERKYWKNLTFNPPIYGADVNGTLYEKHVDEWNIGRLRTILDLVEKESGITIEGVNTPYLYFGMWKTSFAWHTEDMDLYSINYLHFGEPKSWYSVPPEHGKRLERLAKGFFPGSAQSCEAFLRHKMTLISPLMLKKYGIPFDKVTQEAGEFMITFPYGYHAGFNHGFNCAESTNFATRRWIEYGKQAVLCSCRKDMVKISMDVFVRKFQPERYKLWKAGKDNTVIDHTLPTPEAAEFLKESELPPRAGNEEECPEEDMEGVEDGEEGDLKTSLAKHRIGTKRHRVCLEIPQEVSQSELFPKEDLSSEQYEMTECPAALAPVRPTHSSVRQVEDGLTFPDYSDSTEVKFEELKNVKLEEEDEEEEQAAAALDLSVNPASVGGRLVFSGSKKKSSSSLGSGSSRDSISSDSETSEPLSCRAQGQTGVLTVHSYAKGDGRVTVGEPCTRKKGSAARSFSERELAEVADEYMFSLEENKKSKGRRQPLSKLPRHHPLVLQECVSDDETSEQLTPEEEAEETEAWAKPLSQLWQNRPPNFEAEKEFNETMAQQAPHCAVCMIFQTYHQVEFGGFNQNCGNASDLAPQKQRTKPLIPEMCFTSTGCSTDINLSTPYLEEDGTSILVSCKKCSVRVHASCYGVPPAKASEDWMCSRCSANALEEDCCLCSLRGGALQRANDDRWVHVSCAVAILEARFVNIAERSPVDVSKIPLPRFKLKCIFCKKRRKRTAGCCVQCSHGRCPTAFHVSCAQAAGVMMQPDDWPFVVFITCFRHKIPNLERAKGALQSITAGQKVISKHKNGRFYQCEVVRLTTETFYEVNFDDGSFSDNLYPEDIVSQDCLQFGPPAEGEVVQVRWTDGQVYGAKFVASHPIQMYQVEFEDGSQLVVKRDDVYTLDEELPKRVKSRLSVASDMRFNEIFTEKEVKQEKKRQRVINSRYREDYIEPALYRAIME
HP1b binding inh: HP1-beta chromodomain-methylated histone interaction inhibition; AlphaScreen HP1-beta / biotin-H3K9me3 peptide binding; Potency, µM (series often up to 114 µM), for the others: at the top dose activity change, negative = inhibition, usual class: inhibitors; P83916; 390,000 tested, 0.56% active; also: nearly all actives have a fitted effect of over 70% in size
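Compound inhibition of the preformed complex between 50 nM HP1-beta and 50 nM biotinylated H3K9me3 peptide was read by AlphaScreen. Buffer was PBS pH 7.4 with 0.01% Tween-20. Incubations ran 30 min at room temperature, with 10 ug/mL donor/acceptor beads.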
L3MBTL1 block: blocks human L3MBTL1. Potency, µM (series often up to 57.1 µM), for the others: at the highest dose activity, negative = inhibition, actives largely listed as inhibitors. AlphaScreen L3MBTL1–H3K9me1 peptide binding. 230,000 tested, 0.66% active; also: % is scaled to controls: 0 for no effect and ±100 for the full control effect; nearly all actives have a fitted effect of over 60% in size
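Read-out is AlphaScreen signal from streptavidin donor and nickel chelate acceptor beads (10 ug/mL final each) bridging L3MBTL1 (50 nM) and biotinylated K9-monomethylated H3(1-15) peptide (75 nM), after 30 min compound exposure at room temperature.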
Sfp PPTase inh: Sfp phosphopantetheinyl transferase inhibition | Q9F4F7 | Biochemical Sfp PPTase activity, qHTS | Potency, µM, without a hit: largest response in the series, negative = inhibition, usual class: inhibitors | 310,000 tested, 3.5% active | AID 1490;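 also: the enzyme is Sfp with the accession as filed and its product quenches rhodamine fluorescence; 0% = enzyme reaction without inhibitor and -100% = no enzyme wells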
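Buffer: 50 mM Hepes-Na pH 7.6, 10 mM MgCl2, 0.01% Nonidet P-40, 0.01% BSA. Enzyme 15 nM, pre-exposed to compound 15 min; substrates then added and fluorescence change tracked over 30 min.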
Starred values were filed as active, the others as inactive; [ ] = another dose, or the depositor's remark. Most compounds without a hit are left out; they make up all but 12% or so of the library. Calls follow the shape of the dose curve; as a rule, active = well fitted curve in the direction sought with a large enough effect; inconclusive = small, poorly fitted or top-dose-only effect, or another doubt; inactive = no such curve, though single readings can be large; an effect the other way counts as inactive or inconclusive. Potency is read from the fitted curve at half-maximal effect.

What do the screens show for `C/C(=N\NC(=O)c1ccco1)c1ccc(NC(=O)c2cccs2)cc1`?
BAZ2B block: 5.1%; G9a inh: 1.4%[59 µM]; JMJD2A Tudor inh: -16.3%; HP1b binding inh: 3.8%; L3MBTL1 block: -2.0%; Sfp PPTase inh: -7.3%

How did COc1ccc(-n2cc(CNCCc3ncc(C)[nH]3)c(-c3ccccc3Cl)n2)cc1 do in these assays?
BAZ2B block: inconclusive; G9a inh: 35.5µM*; JMJD2A Tudor inh: -28.0%; HP1b binding inh: 29.7%; L3MBTL1 block: -7.3%; Sfp PPTase inh: -5.2%

How did O=C(Cc1sc(Nc2ccccc2)nc1-c1ccccc1)NCc1ccccn1 do in these assays?
BAZ2B block: -37.8%; G9a inh: 35.5µM*; JMJD2A Tudor inh: inconclusive; HP1b binding inh: -16.7%; L3MBTL1 block: -18.2%; Sfp PPTase inh: 14.1µM*

How did COc1ccc(Nc2nnc(SC(C(=O)Nc3cc(C)ccc3C)c3ccccc3)s2)cc1 (centres undefined) do in these assays?
BAZ2B block: -18.7%; G9a inh: 50.1µM*; JMJD2A Tudor inh: -16.8%; HP1b binding inh: 2.4%; L3MBTL1 block: -1.9%; Sfp PPTase inh: 10.7%

How did CCOc1cc(/C=C2\CCCC(C(=O)C(F)(F)F)=C2O)ccc1O do in these assays?
BAZ2B block: -33.2%; G9a inh: 20µM*; JMJD2A Tudor inh: -32.9%; HP1b binding inh: 14.9%; L3MBTL1 block: -7.9%; Sfp PPTase inh: -16.6%

Results for CN1CCN(Cc2coc3c(Cl)cc(Cl)cc3c2=O)CC1 ?
BAZ2B block: 50.1µM*; G9a inh: 25.1µM*; JMJD2A Tudor inh: 8.91µM*; HP1b binding inh: inconclusive; L3MBTL1 block: -1.1%; Sfp PPTase inh: 50.1µM*

How did COc1ccccc1N1CCN(C(=O)COc2ccc(C)cc2Br)CC1 do in these assays?
BAZ2B block: -32.1%; G9a inh: inconclusive; JMJD2A Tudor inh: -16.1%; HP1b binding inh: 15.1%; L3MBTL1 block: -3.3%; Sfp PPTase inh: 2.9%

What do the screens show for `N=C(N)N=Nc1c(O)[nH]c2ccc(Br)cc12`?
BAZ2B block: inconclusive; G9a inh: inconclusive; JMJD2A Tudor inh: -30.1%; HP1b binding inh: 13.7%; L3MBTL1 block: -28.3%; Sfp PPTase inh: 3.3%

What do the screens show for `CCC(Sc1nc(-c2ccccc2)[nH]c1S(=O)(=O)c1ccc(C)cc1)C(=O)O` (centres undefined)?
BAZ2B block: -12.6%; G9a inh: 12.6µM*; JMJD2A Tudor inh: -11.6%; HP1b binding inh: 39.1%

Results for CC(=O)NC1=NN(C(C)=O)C2(S1)C(=O)N(C(C)C)c1ccc(C)cc12 (centres undefined) ?
BAZ2B block: 1.3%; G9a inh: 50.1µM*; JMJD2A Tudor inh: 0.6%; HP1b binding inh: 3.4%; L3MBTL1 block: 5.7%; Sfp PPTase inh: -0.2%

What do the screens show for `COCC(=O)N1CCC2(CC1)CN(Cc1ccc(C#N)cc1)C2`?
G9a inh: 6.6%[12.7 µM]; Sfp PPTase inh: 15.9%

Results for COc1cc(C(=S)N2CCOCC2)ccc1OC(=O)/C=C/c1ccco1 ?
G9a inh: inconclusive; JMJD2A Tudor inh: -26.2%; HP1b binding inh: 20.7%; Sfp PPTase inh: 56.2µM*

Results for COc1ccc(CC(=O)NCCc2sc(-c3cccc(F)c3)nc2C)cc1 ?
BAZ2B block: 3.9%; G9a inh: -6.0%[59 µM]; JMJD2A Tudor inh: 2.6%; HP1b binding inh: 21.1%[57 µM]

What do the screens show for `CCOC(=O)C1=C(C)N(C)C(=O)C1CC(=O)O` (centres undefined)?
BAZ2B block: -3.1%; G9a inh: -15.5%[59 µM]; JMJD2A Tudor inh: 56.2µM*; HP1b binding inh: -57.5%; L3MBTL1 block: 0.3%; Sfp PPTase inh: 11.8%

How did Cc1ccc(S(=O)(=O)Cn2nnnc2CN2CCCC3(CCCCC3)C2)cc1 do in these assays?
BAZ2B block: 0.5%; G9a inh: 25.1µM*; JMJD2A Tudor inh: 3.4%; HP1b binding inh: 54.3%; L3MBTL1 block: 14.3%; Sfp PPTase inh: 2.9%

Results for Nc1nc(Nc2cc(F)cc(F)c2)nc(NC2CCCC2)n1 ?
JMJD2A Tudor inh: -18.5%

Results for Cc1cccc(OC(=O)n2c(=S)oc3cc(Cl)ccc32)c1 ?
BAZ2B block: -14.9%; G9a inh: 2.82µM*; JMJD2A Tudor inh: 79.4µM*; HP1b binding inh: 3.4%; L3MBTL1 block: 9.6%; Sfp PPTase inh: 1.2%

How did COc1cc2c(cc1NC(=O)COc1ccc(Cl)cc1Br)oc1ccccc12 do in these assays?
BAZ2B block: -1.5%; G9a inh: 2.7%[59 µM]; JMJD2A Tudor inh: -4.1%; HP1b binding inh: 13.7%

What do the screens show for `CC(/C=N/NC(=O)Cc1cccn1C)=C\c1ccco1`?
BAZ2B block: inconclusive; G9a inh: 11.2µM*; JMJD2A Tudor inh: inconclusive; HP1b binding inh: -2.2%; L3MBTL1 block: -25.1%; Sfp PPTase inh: 39.8µM*

Results for CCOC(=O)c1sc(N)c(C(N)=O)c1C ?
G9a inh: 39.8µM*; JMJD2A Tudor inh: -20.3%; HP1b binding inh: -13.1%; L3MBTL1 block: 7.1%; Sfp PPTase inh: 31.6µM*

Results for O=C(NCc1ccco1)c1ccc(S(=O)(=O)N2CCCCC2)cc1 ?
BAZ2B block: -11.1%; G9a inh: -1.2%; JMJD2A Tudor inh: -10.2%; HP1b binding inh: 28.8%; L3MBTL1 block: 2.0%; Sfp PPTase inh: 10.1%

Results for O=C1CCN(S(=O)(=O)c2ccccc2)C2CCCCC12 (centres undefined) ?
BAZ2B block: -2.5%; G9a inh: -28.2%; JMJD2A Tudor inh: -25.2%[57.1 µM]; HP1b binding inh: -4.8%; L3MBTL1 block: -2.7%; Sfp PPTase inh: 10.9%
